# The campaign covered roughly 330,000 compounds. About 540 (0.16%) were called active. The list comes from a sample in which actives are over-represented; it also holds similar structures and randomly drawn compounds. A number with no mark means an inactive call.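 The calls were made as follows: active = activation factor of the enzyme at least 2-fold when tested at 20 µM; inactive = the rest.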
# Molecular target: Intestinal-type alkaline phosphatase (Homo sapiens) (UniProt P09923)
# Assay: enzymatic activation of intestinal alkaline phosphatase – biochemical, luminescence, uHTS, primary screen (AID 2524)
# Conditions: purified human IAP, CDP-Star luminescence, 30 min; at 10 µM; hits give high values; 1 = vehicle-only enzyme, 0 = enzyme-free background
# Intestinal-type alkaline phosphatase (Homo sapiens), sequence (P09923 whole entry, looked up): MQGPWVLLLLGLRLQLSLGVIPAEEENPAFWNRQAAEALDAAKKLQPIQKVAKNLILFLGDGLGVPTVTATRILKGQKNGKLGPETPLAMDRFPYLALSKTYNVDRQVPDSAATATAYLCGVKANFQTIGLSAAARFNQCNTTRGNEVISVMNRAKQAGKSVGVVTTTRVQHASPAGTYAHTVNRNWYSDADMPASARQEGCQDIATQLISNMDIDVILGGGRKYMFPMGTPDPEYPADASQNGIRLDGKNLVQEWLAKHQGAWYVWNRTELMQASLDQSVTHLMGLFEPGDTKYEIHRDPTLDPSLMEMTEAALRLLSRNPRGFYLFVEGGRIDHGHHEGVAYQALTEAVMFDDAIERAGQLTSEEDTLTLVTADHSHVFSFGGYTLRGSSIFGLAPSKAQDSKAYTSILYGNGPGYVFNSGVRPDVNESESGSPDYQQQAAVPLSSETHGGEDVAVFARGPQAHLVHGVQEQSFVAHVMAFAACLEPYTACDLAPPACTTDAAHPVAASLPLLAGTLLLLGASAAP
row,SMILES,activation factor
1,CC(=O)NC1C(Oc2ccc(C)cc2)OC2COC(c3ccco3)OC2C1O (centres undefined),1.11
2,Cc1cc2c(cc1C)[n+](C)cn2CC(O)COCC1CC=CCC1 (centres undefined),0.897
3,CC(C)N(C(=O)CSc1nc(COc2ccccc2)nc2ccccc12)C(C)C,0.961
4,OC(c1nc2ccc(F)cc2[nH]1)C(O)c1nc2ccc(F)cc2[nH]1 (centres undefined),3.62 (active)
5,Cn1cnnc1SCC(=O)NNC(=O)COc1ccc(Br)cc1,1.79
6,O=C(CSc1nnnn1C1CCCC1)Nc1ccc2c(c1)OCCO2,0.96
7,COc1cc(/C=N/NC(=O)c2cc(-c3ccccc3C)nc3ccccc23)cc(OC)c1O,0.992
8,c1ccc2[nH]c(-c3nc4ccccc4[nH]3)nc2c1,2.1 (active)
9,Oc1ccc(Br)cc1/C=N/Nc1ccccn1,1.22
10,CC(C)n1ncc2c(C(=O)Nc3ccc(CC#N)cc3)cc(C3CC3)nc21,0.958
11,CN(C)C(=O)c1nc2ccc(Cl)cn2c1CNCc1cccc(OC(F)(F)F)c1,0.976
12,CCCCN(CCCC)CCNC(=O)CN1C(=O)COc2ccc(S(=O)(=O)N3CCOCC3)cc21,0.976
13,Cc1ccc(NC(=O)CN2C(=O)NC(C)(c3ccc(Cl)cc3)C2=O)c(Br)c1 (centres undefined),1
14,O=C(NCCC1CCCCN1S(=O)(=O)c1ccc(Cl)cc1)C(=O)NCc1ccco1 (centres undefined),1.03
15,CN(c1ccccc1)S(=O)(=O)c1cccc(NC(=O)Cc2ccc(Cl)cc2)c1,1.01
16,COc1cc(NC(=O)NCC2CCN(Cc3ccc(C)cc3)CC2)cc(OC)c1OC,2.12 (active)
17,Cc1cc(C)c2c(-n3cccc3)c(NC(=O)OCc3ccccc3)sc2n1,1.11
18,O=C(c1cc(COc2c(F)cccc2F)on1)N1CCSCC1,1.07
19,CC(C)c1ccc(NC2CCCN(C(=O)c3ccncc3)C2)cc1 (centres undefined),0.926
20,CCOc1ccc(C(=O)COC(=O)c2ccc(-n3cnnn3)cc2)cc1,1.05
21,CC(C)=CCN1CCN(Cc2cc3ccccc3[nH]2)CC1CCO (centres undefined),1.13
22,CN=C(Nc1cccc(S(=O)(=O)N2CCOCC2)c1)c1ccccc1,0.956
23,COC(=O)[C@]1(CC(C)C)N[C@H](c2ccc(SC3CCCCC3)cc2)[C@@H]2C(=O)N(C)C(=O)[C@@H]21,0.874
24,O=C(O)CSC(NC(=O)c1cccnc1)(C(F)(F)F)C(F)(F)F,0.961

row,SMILES,activation factor
1,CN1CCN(Cc2c(C(=O)N3CCc4ccccc4C3)nc3ccc(Cl)cn23)CC1,1.33
2,Cc1ccccc1C(=O)NCC(c1ccco1)N1CCc2ccccc21 (centres undefined),0.802
3,Cc1cccc(NC(=O)CSc2nnc(CCCCCNC(=O)OC(C)(C)C)o2)c1C,0.854
4,O=C(N/N=C/c1ccc(Br)o1)c1cncc(Br)c1,1.05
5,Cn1c(=O)c2c(nc(N/N=C/c3cccs3)n2Cc2ccc(Br)cc2)n(C)c1=O,2.42 (active)
6,Cc1ccc(C(=O)COC(=O)CCCC(=O)NC2CCCCC2)cc1[N+](=O)[O-],0.908
7,COc1ccccc1N(C)S(=O)(=O)c1ccc(C(=O)N2CCC(C(N)=O)CC2)cc1,0.887
8,CN(C)C(=O)c1ccc(NC(=O)c2ccccc2-c2ccccc2)cc1,1.16
9,Cc1cn(C2C=CC(CO)O2)c(=O)[nH]c1=O (centres undefined),0.925
10,O=C(NCC(=O)N1CCC2(CC1)NCCc1[nH]cnc12)c1ccc(Br)cc1,1.11
11,O=C(COc1ccc2c(C(F)(F)F)cc(=O)oc2c1)Nc1ccc2c(c1)OCCO2,1.02
12,Cc1cccc(NS(=O)(=O)c2cccc(C(=O)NNC(=O)c3ccccc3O)c2)c1,2.18 (active)
13,Cc1cnc(NC(=O)Cn2cnc3c2c(=O)n(C)c(=O)n3C)s1,1
14,O=C(O)CCC(=O)Nc1ccc(OCC2CCCO2)cc1 (centres undefined),0.853
15,O=C(Nc1ccon1)c1nc[nH]c1C(=O)NCc1ccccc1,2.43 (active)
16,O=C(CSCc1ccccc1Cl)NNC(=O)c1ccccc1,1.25
17,COC(=O)c1cccc(N(C(=O)CNC(=O)c2cccs2)C(C(=O)NCC2CCCO2)c2ccc(OC)c(OC)c2)c1 (centres undefined),0.951
18,CCCCOC(=O)Nc1sc2nc(C)cc(C)c2c1-n1cccc1,2.01 (active)
19,Oc1cccc(/C=N/Nc2ccc(Cl)nn2)c1O,2.16 (active)
20,N#Cc1ccccc1CN1C(=O)S/C(=C/c2cccn2-c2cccc(C(=O)O)c2)C1=O,1.06
21,CC(C)NC(=O)NCCCCCCS(C)=O (centres undefined),1.08
22,CC(C)(C)NC(=O)C(=O)NCc1ccncc1,1.09
23,COc1cccc(NC(=O)CN2CCN(CC(=O)Nc3ccccc3Cl)CC2)c1,0.935
24,CC(=O)Oc1c(C(=O)c2nnc(C)o2)c(=O)n(Cc2ccccc2)c2ccccc12,1.07

row,SMILES,activation factor
1,COc1ccc(CN2CCC(n3nccc3NC(=O)CCCc3ccccc3)CC2)cc1C,3.92 (active)
2,Cc1cc(=O)n2nc(N3CCCC(C(=O)NCc4cccc(Cl)c4)C3)sc2n1 (centres undefined),1.28
3,CN(C)c1nccc(NCc2ccccc2)c1C#N,1.01
4,O=C(NC(=S)Nc1ccccc1C(=O)O)c1ccc(-c2ccc(Br)cc2)o1,0.945
5,O=C1COc2ccc(C(=O)CSc3ccc(Br)cc3)cc2N1,1.06
6,CCN(CC)S(=O)(=O)c1ccc(Cl)c(C(=O)NCCN2CCOCC2)c1,1.07
7,COc1ccc(C(=O)NNS(=O)(=O)c2ccc(C)cc2)cc1,0.935
8,O=S(=O)(CCc1nc2ccccc2o1)c1ccc(Cl)cc1,0.959
9,O=C(OCC1O[C@@H](OC(=O)c2cc(O)c(O)c(O)c2)[C@@H](OC(=O)c2cc(O)c(O)c(O)c2)[C@@H](OC(=O)c2cc(O)c(O)c(O)c2)[C@@H]1OC(=O)c1cc(O)c(O)c(O)c1)c1cc(O)c(O)c(O)c1 (some centres undefined),3.98 (active)
10,Cc1ccc(C)c(CN2CCC(CNC(=O)Nc3ccc(C)c(F)c3)CC2)c1,1.49
11,Cn1c(=O)c2c(nc(NCCc3ccccc3)n2Cc2ccccc2)n(C)c1=O,0.914
12,Cc1cccc(CN2CCC(CNC(=O)Nc3ccc(F)c(Cl)c3)CC2)c1,1.31
13,COC(C[C@@H](O)[C@H](C)[C@H](O)COCc1ccccc1)OC,0.977
14,CCCc1cc(=O)[nH]c(SCC(=O)Nc2ccc(C(=O)Nc3ccccc3OC)cc2)n1,1.04
15,Cn1c(N)c(C(=O)COC(=O)C23CC4CC(CC(C4)C2)C3)c(=O)n(C)c1=O,0.895
16,CN(C)C(=O)c1cccn(Cc2cccc(C(F)(F)F)c2)c1=O,1.24
17,Cc1cccc(NS(=O)(=O)c2ccc(C)c(C(N)=O)c2)c1,1.05
18,Cn1cnnc1SCC(=O)Nc1ccc(N2CCOCC2)cc1,1.03
19,CC(C)CN(CC(C)C)CC(O)CN(c1ccccc1)S(=O)(=O)c1ccccc1[N+](=O)[O-] (centres undefined),0.882
20,O=C(NCc1ccccc1Cl)c1ccc2c(=O)n(CC3CCCO3)c(=S)[nH]c2c1 (centres undefined),0.824
21,CCC(C(=O)Nc1ccc2c(c1)OCCO2)c1ccccc1 (centres undefined),0.871
22,COC(=O)Nc1sc2nc(C)cc(C)c2c1-n1cccc1,0.984
23,CC(CCN1CCN=C1N(C)C)c1ccccc1 (centres undefined),0.995
24,Cc1cccc(NC(=O)c2nc[nH]c2C(=O)NCC(=O)OCc2ccccc2)c1,1.09

row,SMILES,activation factor
1,Cc1cnc(C(=O)OCC(=O)Nc2ccc(Cl)cc2Cl)cn1,1.07
2,CCOC(=O)C1=NNC2(c3ccc(Cl)cc3)C(=O)N(c3cc(C)cc(C)c3)C(=O)C12 (centres undefined),1.06
3,CCOC(=O)c1ccc(NC(=O)c2nc[nH]c2C(=O)NCc2ccccc2)cc1,1.59
4,COc1cccc(NC(=O)CN(C)C(=O)c2ccccc2CCc2ccccc2)c1,1.1
5,C=CCOc1cccc(CNn2cn[nH]c2=S)c1,0.895
6,OCCCN1c2ccccc2Nc2nnc(-c3ccccc3)cc21,2.48 (active)
7,O=C(CNCCC1=CCCCC1)Nc1ccccc1N1CCCCCC1,1.04
8,COc1ccccc1C(=O)NCC(=O)NCCSc1ccc(Br)cc1,1.02
9,CCCCN(CC(=O)NC(C)(C)C)C(=O)C(=O)Nc1ccc2c(c1)OCCO2,1.04
10,COCCNS(=O)(=O)c1cc(Br)ccc1OC,0.874
11,CCOc1ccc2[nH]c(C(=O)N/N=C/c3cccc(OC)c3OC)cc2c1,0.924
12,COc1ccc(C(=O)NNc2cc(C)nc(NNC(=O)c3ccc(OC)cc3)n2)cc1,2.25 (active)
13,COc1ccc(C(=O)NNC(=O)c2cc(C)[nH]n2)cc1,1.61
14,CN(Cc1nc2ccc(F)cc2[nH]1)Cc1nc(CC2CC2)no1,0.896
15,Cn1c(=O)c2sccc2n(Cc2ccc(Br)cc2)c1=O,0.619
16,CC(=O)Nc1ccc(NC(=O)COc2ccc(-c3ccccc3)cc2)cc1,0.914
17,Cc1ccc(OCCCCN2CCCCC2)c(Br)c1,1.08
18,O=C(CCCCO)c1ccc(O)c(Cl)c1,1.08
19,CC(NCC(=O)Nc1cc(Cl)cc(Cl)c1)c1ccccc1 (centres undefined),1.03
20,COc1ccc(N(CC(=O)NCCSCc2cccc(Cl)c2)S(C)(=O)=O)cc1,1.4
21,O=C(c1ccc(Br)o1)N(c1ccccn1)C1CCCCC1,1.04
22,CCC(C(=O)Nc1ccc(C(C)C)cc1)c1ccccc1 (centres undefined),2.92 (active)

# From PubChem BioAssay AID2524 (Sanford-Burnham Center for Chemical Genomics, 2010)
